Screens deposited in PubChem BioAssay by National Center for Advancing Translational Sciences (NCATS).
RECQ1 inh: inhibitors of human RECQ1 DNA helicase; P46063; RECQ1 DNA unwinding, red fluorescence kinetic read; Potency, µM (highest dose often 57.3 µM), for the others: at the top dose activity, negative = inhibition, most hits filed as inhibitors; 0.54% of 240,000 active; AID 2549;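 further: plate controls were vehicle for no effect and no enzyme for full effect; nearly all actives have a fitted effect of over 30% in size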
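50 nM RECQ1T1 preincubated 15 min with compound in Tris pH 8.0 buffer with MgCl2, DTT, Tween-20 and 2.5 ug/ml poly(dI-dC); started with 200 nM TAMRA/BHQ-2 forked duplex and 2 mM ATP. Unwinding read as fluorescence (525/598 nm), two reads 2 h apart.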
L3MBTL1 inh: inhibitors of human L3MBTL1; AlphaScreen L3MBTL1–H3K9me1 peptide binding; Potency, µM (top dose mostly 57.1 µM), for inactives: at the top dose activity, negative = inhibition, hits mostly inhibitors; 0.66% of 230,000 active; AID 485360; further: nearly all actives have a fitted effect of over 60% in size
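First, the protein-peptide complex forms for 30 min at room temperature (L3MBTL1 50 nM, biotinylated H3K9me1 peptide 75 nM). Next, compounds are pin-transferred and incubated 30 min. Finally, AlphaScreen beads are added and read after 30 min.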
APE1 inh: APE1 (human) endonuclease inhibition; P27695; recombinant APE1, TAMRA/BHQ-2 abasic DNA cleavage fluorescence; Potency, µM (titrated, usually from 65.8 µM), without a hit: top-dose activity change, negative = inhibition, most hits filed as inhibitors; 0.35% of 350,000 active;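 further: plate controls were vehicle for no effect and reference inhibitor for full effect; nearly all actives have a fitted effect of over 55% in size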
Target sequence (P27695 whole entry, looked up): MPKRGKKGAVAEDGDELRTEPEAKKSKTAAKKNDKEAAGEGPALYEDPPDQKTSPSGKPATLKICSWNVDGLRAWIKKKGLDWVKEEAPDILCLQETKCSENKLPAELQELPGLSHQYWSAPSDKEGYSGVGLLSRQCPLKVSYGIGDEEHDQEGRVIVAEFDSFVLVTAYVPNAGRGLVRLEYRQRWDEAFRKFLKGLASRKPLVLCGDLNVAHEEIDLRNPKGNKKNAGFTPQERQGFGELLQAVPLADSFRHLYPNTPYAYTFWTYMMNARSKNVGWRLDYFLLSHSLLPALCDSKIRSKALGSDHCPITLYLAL
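APE1 at 0.75 nM final was preincubated with compound 15 min at room temperature, then 50 nM double-stranded THF abasic-site substrate (5'-TAMRA/3'-BHQ-2) was added. Fluorescence (ex 525/em 598 nm) was read kinetically; third-minus-first read gave activity.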
BLM inh: inhibitors of human Bloom syndrome helicase BLM | AID 2528 | recombinant BLM DNA unwinding, fluorescence dequenching | P54132 | Potency, µM (highest dose often 56.1 µM), for the others: at the top dose activity change, negative = inhibition, hits mostly inhibitors | 0.2% of 350,000 active;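 further: plate controls were vehicle for no effect and no enzyme for full effect; nearly all actives have a fitted effect of over 35% in size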
* = called active by the depositor; i = inactive; ? = inconclusive; nt = not tested or not shown; ! = repeats disagree; [ ] = remark or other dose. Compounds with a hit are over-represented: about 0.78% of the library has one in this group of screens. The call rests on the fitted dose curve; in most records, active means well fitted curve in the direction sought with a large enough effect; inconclusive means small, poorly fitted or top-dose-only effect, or another doubt; inactive means no such curve, though single readings can be large; an effect the other way counts as inactive or inconclusive. Unless noted, on the % scale 0 is the no-effect control and ±100 the full control effect; potency means the concentration at half of the fitted maximal effect.

SMILES	RECQ1 inh	L3MBTL1 inh	APE1 inh	BLM inh
O=C1NN(c2ccc(F)c(Cl)c2)C(=O)/C1=C\c1cccc(OC(=O)c2cccs2)c1	i	nt	-2%	-14%
COc1ccc(NC(=O)CN2C(=O)S/C(=C/c3cccn3-c3ccc(C(=O)O)cc3)C2=O)cc1	nt	nt	1.7µM*	?
CC/C(=C/c1sc2ccc(C)cc2[n+]1CCO)SC	-11%	0%	16%	-6%
Cc1nnc(NC(=O)C2CC(=O)N(c3ccc4c(c3)OCCO4)C2)s1 (configuration not stated)	nt	7%	-21%	nt
CC(C)c1ccc(N2C(=O)/C(=C/N(C)C)SC2=S)cc1	32µM*	nt	28µM*	35%
CC(=O)Nc1ccc(S(=O)(=O)NNC(=O)c2ccc(C)cc2)cc1	-5%	nt	8%	-5%
O=c1cc2oc3cc(O)c(O)cc3c(-c3ccccc3O)c-2cc1O	3.5µM*	0.79µM*	0.89µM*	6.3µM*
COc1ccccc1N1C(=N)S/C(=C\c2ccc(-c3ccccc3C(=O)O)o2)C1=O	?	?	28µM*	2%
COc1ccc(C2=Nn3c(nnc3-c3cc(OC)cc(OC)c3)SC2)cc1	-6%	nt	-2%	-9%
C=Cc1c(C)c2cc3nc(cc4[nH]c(cc5nc(cc1[nH]2)C(C)=C5CCC(=O)OC)c(CCC(=O)O)c4C)[C@@]1(C)C3=CC=C(C(=O)OC)[C@H]1C(=O)OC	nt	nt	0%[21 µM]	nt
O=c1/c(=C/c2ccco2)sc2nc3cc(Br)cnc3n12	nt	nt	14%	nt
c1ccc(-c2cn(C[C@H]3CC[C@H](Cn4cc(-c5ccccn5)nn4)O3)nn2)nc1	nt	0.28µM*	0%	0%
O=C1CCCC(O)=C1N=Nc1c(Cl)cc(Cl)cc1Cl	25µM*	-14%	?	3%
O=C(N/N=C/c1cn(-c2cccs2)nc1-c1ccccc1)c1ccccc1O	-2%	6%	2%	20µM*
Oc1ccc(/C=N/NC(=S)Nc2cccnc2)c(O)c1	-5%	8.9µM*	-2%	2%
COc1ccc(-n2c(Cc3cccn3C)nnc2SCC(=O)N2CCCc3ccccc32)cc1	16µM*	-2%	10%	-6%
CCOc1ccc(NC(=S)Nc2ccc3nsnc3c2)cc1	1%	-20%	6%	4µM*
COc1cccc(NC(=O)CSc2nnc(-c3ccco3)c(-c3ccco3)n2)c1	nt	nt	7%	-25%
CCN(CC)Cc1oc(CO)cc(=O)c1O	1%	1.1µM*	-11%	-9%
O=C(O)c1cccc(COc2ccc3c(c2)CCC3)c1	1%	22µM*	?	1%
COc1ccc(NC(=S)Nc2ccc3nsnc3c2)cc1	14%	-6%	-1%	4µM*
CCCCN(C)C1=CC2=CC(=C(C#N)C#N)CCC2CC1 (configuration not stated)	14µM*	6%	6%	13µM*
Cc1ccc(-c2nn(-c3ccccc3)cc2/C=C/C(=O)O)o1	8%	-16%	-1%	-7%
CC(C)c1ccc(NC(=O)c2ccc(CN3CC(=O)N4CCCCC4C3=O)cc2)cc1 (configuration not stated)	nt	nt	nt	-2%
O=C(Nc1nc(-c2ccccn2)cs1)c1ccccc1-n1cnnn1	i	20µM*	4%	-5%
SMILES	RECQ1 inh	L3MBTL1 inh	APE1 inh	BLM inh
CCOc1ccccc1-c1c2cc(O)c(=O)cc-2oc2cc(O)c(O)cc12	-5%	1.3µM*	-2%	10µM*
CC12CCC(C(=O)N(CSC(=S)N/N=C\c3ccccc3O)C1=O)C2(C)C (configuration not stated)	5%	5.6µM*	6%	-5%
CC(C)(C)OC(=O)NCCOCCOCCOc1ccc(-c2no[n+]([O-])c2C#N)cc1	nt	nt	-2%	nt
CCc1ccccc1O	-9%	nt	-2%	nt
COc1ccc(/C=N/Nc2ncnc3c2[nH]c2ccc(C)cc23)c(OC)c1OC	i	nt	4%	-19%
O=C(O)c1ccc(C2CCCCC2)cn1	-2%	18µM*	15%	-11%
Cc1ccc(S(=O)Cc2nc(-c3ccc(C(=O)NC(C)c4ccccc4)cc3)oc2C)cc1 (configuration not stated)	nt	nt	nt	-17%
Cc1ccc(S(=O)(=O)N(CC(=O)O)Cc2ccco2)cc1	-19%	nt	14µM*	-3%
CC1CCC2C(=O)N3CCCC3C(=O)N2C1c1ccc(Br)cc1 (configuration not stated)	4%[11.5 µM]	nt	-7%[12.4 µM]	2%[12.4 µM]
O=C(COc1ccccc1F)Nc1ccc2nc(SCC(=O)N3CCCC3)sc2c1	nt	nt	nt	-5%
Cc1nn(-c2ccccc2)c(NC(=O)NS(=O)(=O)c2ccc(Cl)cc2)c1C#N	-6%	nt	1%	-2%
CCc1nc2ccc(C(=O)NCCc3ccc(OC)c(OC)c3)cc2nc1CC	nt	nt	58%	2%
